Sampled rows, rich in hits. Any-hit rate of the full collection: about 2.1%.
ClpP mod = qHTS Assay for Activators of ClpP | 340,000 compounds, 1.9% hits | purified B. subtilis ClpP, FRET peptide cleavage, 20 min | Potency, µM (highest dose often 57.5 µM), without a hit: top-dose activity change, negative = active | ATP-dependent Clp protease proteolytic subunit (Bacillus subtilis (strain 168)), P80244; active means well fitted falling curve with a large enough effect; inconclusive means small, poorly fitted or top-dose-only effect; inactive means no such curve, though single readings can be large or run the other way; further: potency means the concentration at half of the fitted maximal effect; the source files actives as falling curves though it sought activators and does not explain the sign; nearly all actives have a fitted effect of over 65% in size
Target sequence (P80244 whole entry, looked up): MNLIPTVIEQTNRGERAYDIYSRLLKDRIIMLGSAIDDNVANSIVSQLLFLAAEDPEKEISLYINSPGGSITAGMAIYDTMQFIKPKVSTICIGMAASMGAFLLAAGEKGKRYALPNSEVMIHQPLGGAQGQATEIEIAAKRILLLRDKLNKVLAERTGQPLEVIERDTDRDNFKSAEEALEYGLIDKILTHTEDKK
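FRET quenching reversal measured ClpP activation: 10 microg/mL B. subtilis ClpP at pH 8 with the FRET-FV decapeptide, read at 430 nm after 320 nm excitation. The 20-min minus 0-min signal was scaled between DMSO/no-enzyme wells and ADEP (5.8 microM final).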
p53 reactivator = qHTS assay for re-activators of p53 using a Luc reporter; AID 504706, 2011; H1299 p53-A138V BP100-luciferase reporter, luminescence, 24 h; Potency, µM (doses to about 92.2 µM), for the others: at the highest dose activity change, positive = activation, hits mostly activators; 320,000 compounds, 0.063% hits; further: potency means the concentration at half of the fitted maximal effect; % of control where 0% means no effect; nearly all actives have a fitted effect of over 45% in size
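H1299 (p53-null), stable ts p53-A138V + BP100-Luc; 1000 cells/well, Opti-MEM/10% FBS; cpd 4 pt, 1:5; 24 h, 37 deg C, 5% CO2; detection reagent 10 min RT; luminescence.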
B2AR arrestin = qHTS assay of beta-arrestin-biased ligands of beta2-adrenergic receptor. Potency, µM (doses to about 46.1 µM), inactives show at the highest dose activation, most hits filed as activators. beta-arrestin recruitment to beta2AR, cell-based reporter. Beta-2 adrenergic receptor (Homo sapiens), P07550. 330,000 compounds, 0.02% hits;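 further: potency means the concentration at half of the fitted maximal effect; 0% = DMSO controls and full agonism = EC100 isoproterenol or metaproterenol; nearly all actives have a fitted effect of over 65% in size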
uPA surface inh = qHTS for Inhibitors of Cell Surface uPA Generation; cell surface uPA generation assay, qHTS; Potency, µM (series often up to 38.3 µM), inactives show top-dose activity change, negative = inhibition, actives largely listed as inhibitors; 330,000 compounds, 0.31% hits; AID 540303, 2011; active means well fitted inhibition curve with a large enough effect; inconclusive means small, poorly fitted or top-dose-only effect; inactive means no such curve, though single readings can be large or run the other way; tested in mouse RAW 264.7 cells; further: potency means the concentration at half of the fitted maximal effect; on the % scale 0 is the no-effect control and ±100 the full control effect; nearly all actives have a fitted effect of over 55% in size
Mito fusion act = qHTS Assay for Small Molecule Inhibitors of Mitochondrial Division or Activators of Mitochondrial Fusion. S. cerevisiae fusion-defective mutant growth rescue, CellTiterGlo 48 h. Potency, µM (top dose mostly 46.1 µM), inactives show at the top dose growth rescue (activation), hits mostly activators. 320,000 compounds, 0.23% hits; further: potency means the concentration at half of the fitted maximal effect; % of control where 0% means no effect; nearly all actives have a fitted effect of over 45% in size
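Growth-rescue viability read-out: after 48 h at the non-permissive 37C in glycerol/ethanol YPEG, yeast mitochondrial fusion mutants are measured by CellTiterGlo luminescence; compounds (23 nl pinned per well) restoring growth score as division inhibitors or fusion activators.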
Giardia killer = Small Molecules that selectively kill Giardia lamblia: qHTS | Giardia lamblia trophozoite viability | activity change, % at 7.66 µM, hits read low | 340,000 compounds, 0.15% hits | AID 540267, 2011; in the data active means activity change below about -80%; inconclusive means between about -30% and that limit;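 further: parasites exposed to compound for two days anaerobically before the ATP read; on the % scale 0 is the no-effect control and ±100 the full control effect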
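Luminescence from cellular ATP indicates surviving trophozoites (100 cells/well) following 48 hrs anaerobic compound treatment at 37 deg C; signal develops 15-30 min at room temperature.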
* marks the source's active call; other numbers are inactive results; ? = inconclusive; · = no result given. Unless noted, the call rests on the fitted dose curve; in most records, active means well fitted curve in the direction sought with a large enough effect; inconclusive means small, poorly fitted or top-dose-only effect, or another doubt; inactive means no such curve, though single readings can be large; an effect the other way counts as inactive or inconclusive.

SMILES	ClpP mod	p53 reactivator	B2AR arrestin	uPA surface inh	Mito fusion act	Giardia killer
O=C(NCCc1ccccc1)c1cnc2sc(N3CCCCC3)nn2c1=O	4.2%	·	·	·	·	·
N#Cc1cnn2c(-c3ccccc3)ccnc12	25.1µM*	·	·	-1.4%	3.2%	4.2
COc1ccc([C@@H]2CC(=O)c3c(O)cc(O)cc3O2)cc1O	0.8%	11.6%	0.2%	25.2%	7.6%	-9.1
CCCN(CC(=O)Nc1ccccc1C)C(=O)c1cn2ccccc2n1	31.6µM*	-3.0%	0.4%	4.5%	-2.8%	2.1
C/C(=N\NC(=O)C1(C)CC1(Br)Br)c1cccc(NC(=O)C2CCC2)c1 (centres undefined)	22.4µM*	-3.2%	0.3%	-0.8%	9.3%	-8.5
CN(C)S(=O)(=O)c1cccc(-c2cn3cc(Cl)ccc3n2)c1	28.2µM*	3.2%	0.5%	·	-5.3%	-7.8
CCCCOc1ccc(C(=O)Nc2cc(C)c(OCC(=O)N3CCOCC3)c(C)c2)cc1	-0.2%	8.1%	0.4%	-5.0%	4.9%	-8.3
O=C(O)c1cccc(N2CCCC2)c1	28.2µM*	25.5%	0.5%	-2.4%	3.2%	-5.0
Cc1ccc(C(=O)OCCN2CCN(c3ncc(C(F)(F)F)cc3Cl)CC2)cc1	14.1µM*	-2.9%	-0.2%	6.1%	2.2%	5.6
O=C(CSc1nnc(NC(=O)c2ccccc2F)s1)NCc1ccco1	-0.9%	24.6%	-0.4%	7.94µM*	-1.8%	2.3
CCOC(=O)c1ccc(CNc2ncnc3nc[nH]c23)cc1	-4.6%	·	·	·	·	17.0
COC(=O)c1cc2oc3ccccc3c2n1Cc1ccccc1Cl	4.3%	·	·	·	·	·
CCOC(=O)c1cc2c(=O)n3ccccc3nc2n(CCCOC)c1=NC(=O)C(C)(C)C	28.2µM*	-6.9%	-0.5%	6.2%	8.8%	-3.3
COc1ccc(-n2c(C)cc(C(=O)CSc3ccc(NC(C)=O)cc3)c2C)cc1	-5.4%	?	-0.3%	-1.7%	15.8µM*	?
Cc1ccn2c(/C=N/OCc3ccc(F)cc3)c(-c3ccc(Cl)cc3)nc2c1	?	5.8%	-1.7%	-4.0%	-1.1%	-0.3
CCN1C=C(C(=O)OC)C(c2cccc(C)c2)C(C(=O)OC)=C1	6.31µM*	-7.4%	0.1%	-0.6%	8.0%	-27.1
C/C(=N/NC(=O)COc1ccc(C(C)(C)C)cc1)c1ccc(N2CCOCC2)cc1	1.0%	·	·	-8.9%	·	-0.8
Cc1ccc(S(=O)(=O)Oc2ccc(/C=C3/N=C(c4ccccc4)OC3=O)cc2)cc1	-14.4%	-1.1%	-0.5%	16.3%	2.3%	8.4
O=C(CSc1nc(-c2ccccc2)c(-c2ccccc2)[nH]1)Nc1ccc2c(c1)OCO2	25.1µM*	-3.3%	-0.5%	3.2%	0.9%	-3.8
CCN(CC)c1ccc2c(O)cc(=O)oc2c1	·	7.5%	-0.4%	2.1%	2.9%	-10.8
COc1ccc2c3c(c(=O)oc2c1OCC(=O)O)CCCC3	20µM*	-1.1%	0.5%	1.1%	-5.3%	-7.2
CCOC(=O)c1c(NC(=O)c2cc(-c3ccc(OC)cc3)on2)sc(C)c1C	-0.7%	·	·	·	·	·
CC(C)N(Cc1ccccc1)C(=O)C1CCCN(c2ncnc3onc(-c4ccc(F)cc4)c23)C1 (centres undefined)	-7.1%	·	·	·	·	·
CCCCCNC(=O)c1c[nH]c2ccc(S(=O)(=O)N3CCC4(CC3)OCCO4)cc2c1=O	15.8µM*	-5.8%	-0.5%	2.6%	-8.9%	37.1
CCCc1nc2sc3c(c2c(=O)[nH]1)CCCC3	-0.4%	-1.9%	-0.3%	2.8%	0.5%	-0.1
O=C1C(C=NCCN2CCOCC2)=C(O)c2ccccc21	28.2µM*	?	8.8%	-3.9%	-14.6%	4.2
COCCNC(=O)c1cnc2sc(N3CCCCC3)nn2c1=O	4.1%	·	·	·	·	·
CCCC(C(=O)NCC1CCCO1)N(Cc1ccco1)C(=O)CNS(=O)(=O)c1ccccc1 (centres undefined)	25.1µM*	-3.3%	0.3%	-1.9%	2.6%	-14.2

Bioassay records: PubChem, National Center for Advancing Translational Sciences (NCATS)
